RE007 growth inh – qHTS Assay for Inhibitors of the HIV-1 protein Vpr; S. pombe RE007 Vpr strain, BacTiter-Glo ATP luminescence, 24 h; Potency, µM (series often up to 92.2 µM), actives largely listed as inhibitors; hit rate 0.21% among 360,000; active = well fitted falling curve with a large enough effect; inconclusive = small, poorly fitted or top-dose-only effect; inactive = no such curve, though single readings can be large or run the other way; also: nearly all actives have a fitted effect of over 50% in size
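Fission yeast strain RE007, carrying one chromosomally integrated HIV-1 vpr copy, was seeded at OD 0.01 in PMG+AL medium with 23 nL pinned compound. After 24 h at 30 °C and 99% humidity, viability was read by BacTiter-Glo luminescence.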
Shiga inhibitor – A qHTS for Small Molecule Inhibitors of Shiga Toxin; Vero cells, Shiga toxin protein synthesis inhibition reporter; AID 2315, 2010; hit rate 9.2% among 290,000; inhibition, % at 38.7 µM; in the data active = inhibition mostly above about 28%, no sharp cut-off; inactive = mostly below about 43%
LmPK inh – qHTS Assay for Inhibitors of Leishmania Mexicana Pyruvate Kinase (LmPK) | Q27686 | purified LmPK, Kinase-Glo ATP luminescence, 1 h | Potency, µM (top dose mostly 57.5 µM), hits mostly inhibitors | hit rate 0.37% among 290,000 | AID 1721, 2009
Target sequence (Q27686 whole entry, looked up): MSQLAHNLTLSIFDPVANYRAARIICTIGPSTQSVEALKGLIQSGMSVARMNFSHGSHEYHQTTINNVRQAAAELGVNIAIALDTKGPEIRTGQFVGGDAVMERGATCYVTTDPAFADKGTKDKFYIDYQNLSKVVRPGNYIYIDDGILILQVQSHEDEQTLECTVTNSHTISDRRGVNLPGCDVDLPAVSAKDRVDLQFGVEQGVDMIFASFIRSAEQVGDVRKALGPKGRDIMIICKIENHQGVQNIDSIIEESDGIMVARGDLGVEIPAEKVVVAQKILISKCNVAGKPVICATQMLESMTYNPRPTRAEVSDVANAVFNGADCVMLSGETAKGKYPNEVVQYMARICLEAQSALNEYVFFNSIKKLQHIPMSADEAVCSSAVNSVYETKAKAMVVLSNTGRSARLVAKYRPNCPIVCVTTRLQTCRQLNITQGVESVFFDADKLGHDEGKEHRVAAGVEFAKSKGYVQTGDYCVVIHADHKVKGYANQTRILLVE
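Screened at intermediate enzyme activity to detect both inhibitors and activators: LmPK at 0.1 nM, with a 0.5 nM enzyme column as activation reference. PEP 0.5 mM, ADP 0.1 mM; ATP detected by luminescence after 1 h.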
TbPYK inhibitor – qHTS of Trypanosoma Brucei Inhibitors; pyruvate kinase (Trypanosoma brucei), Q57TT1; TbPYK enzyme, Kinase-Glo Plus ATP luminescence, 45 min; Potency, µM (top dose mostly 76.8 µM), usual class: inhibitors; hit rate 0.12% among 410,000; AID 624173, 2012; also: nearly all actives have a fitted effect of over 50% in size
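Readout: single end-point luminescence (Kinase-Glo Plus, 10 min). Reaction conditions were TbPYK/substrate plus 130 uM ADP, 45 min at RT, pH 7.2 TEA buffer. No-enzyme wells served as controls, and data were normalized before concentration-response fitting.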
Giardia FBPA inh – qHTS Assay for Inhibitors of Fructose-1,6-bisphosphate Aldolase from Giardia Lamblia; A8B2U2; hit rate 0.71% among 290,000; purified Giardia FBPA; Potency, µM (top dose mostly 59.6 µM), usual class: inhibitors; also: nearly all actives have a fitted effect of over 55% in size
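40 nM FBPA preincubated 10 min at RT with compound (up to 57.5 uM final), then substrate plus GAPDH/TPI/NAD/arsenate coupling and diaphorase/resazurin added. Fluorescence read after 20 min at RT, 525/598 nm.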
CHX counter – Cycloheximide Counterscreen for Small Molecule Inhibitors of Shiga Toxin. cell reporter, cycloheximide protein synthesis inhibition counterscreen. max response, %. hit rate 12% among 300,000; in the data active = max response mostly above about 13%, no sharp cut-off; inactive = mostly below about 14%; also: read at 38.3 µM for the half of the compounds with a filed dose
Each line names hits and unclear results; the compound was inactive in the other large screens. Many of the other results were omitted from the sample, so hits are more common in it than they were. Unless noted, calls follow the shape of the dose curve; as a rule, active = well fitted curve in the direction sought with a large enough effect; inconclusive = small, poorly fitted or top-dose-only effect, or another doubt; inactive = no such curve, though single readings can be large; an effect the other way counts as inactive or inconclusive.

CC1(C)Cc2nc3oc4c(N5CCOCC5)ncnc4c3cc2CO1	none
COc1ccc2cc(-c3nnc(Nc4ccccc4)s3)c(=O)oc2c1	none (no result: RE007 growth inh, Shiga inhibitor, LmPK inh, Giardia FBPA inh, CHX counter)
COc1cccc(CNC(=O)CCc2c(C)nn(-c3ccc(N4CCOCC4)nn3)c2C)c1	none (no result: RE007 growth inh, Shiga inhibitor, LmPK inh, Giardia FBPA inh, CHX counter)
Fc1ccc(Cc2nnc(-c3cccs3)o2)cc1	Shiga inhibitor 43, CHX counter 33
O=C(O)c1ccccc1SCc1csc(-c2ccccc2)n1	CHX counter 32 (no result: Giardia FBPA inh)
Cc1ccn2cc(CNC(=O)c3cccs3)nc2c1	none
CC(=O)Nc1cccc(-c2ccnc3c2CC(C(=O)NCc2ccc(N4CCN(C)CC4)cc2)O3)c1 (centres undefined)	none (no result: Shiga inhibitor, LmPK inh, Giardia FBPA inh, CHX counter)
N#Cc1ccc(CSc2ccccn2)c(Cl)c1	CHX counter 24.8
Cc1ccc(S(=O)(=O)N(C)C)cc1NC(=O)Cn1c(CN2CCOCC2)nc2ccccc2c1=O	none
CCSc1nnc2ccc(-c3ccc(C)cc3)nn12	CHX counter 26
Cc1ccsc1CN(C(=O)c1oc2cc(Br)ccc2c1C)C1CCS(=O)(=O)C1 (centres undefined)	none (no result: RE007 growth inh, Shiga inhibitor, LmPK inh, Giardia FBPA inh, CHX counter)
CNS(=O)(=O)c1ccc2nc(NC(=O)c3ccc(N4C(=O)CCC4=O)cc3)sc2c1	LmPK inh inconclusive, TbPYK inhibitor inconclusive
COc1cccc2cc(-c3nc(-c4cccs4)cs3)c(=O)oc12	Shiga inhibitor 127, CHX counter 37
CCCc1cc(=O)[nH]c(Nc2cc(Cl)cc(Cl)c2)n1	none (no result: RE007 growth inh, Shiga inhibitor, LmPK inh, Giardia FBPA inh, CHX counter)
COc1ccccc1Nc1nc(N)nc(-c2cc3ccccc3o2)n1	Shiga inhibitor active, CHX counter 33
CCOc1ccc2nc(N3CCC(C(=O)Nc4ccc(Br)cc4F)CC3)sc2c1	Shiga inhibitor 173, CHX counter 35 (no result: RE007 growth inh, LmPK inh, Giardia FBPA inh)
CN(Cc1ccco1)S(=O)(=O)c1nnc(NC(=O)c2cccc(Cl)c2)s1	Shiga inhibitor 64, TbPYK inhibitor inconclusive, CHX counter 36 (no result: Giardia FBPA inh)
Cn1cc([N+](=O)[O-])c(C(=O)Nc2ccc3nc(-c4ccccc4)[nH]c3c2)n1	Shiga inhibitor 46.7, CHX counter 41.7
COC(=O)c1sc2nc(C)nc(SCC(=O)C(C)(C)C)c2c1C	CHX counter 38
COc1ccc(C)cc1-n1c(C)cc(C=O)c1C	none
Clc1ccc(OCCCN2CCCCC2)c(Br)c1	Shiga inhibitor 12, Giardia FBPA inh inconclusive, CHX counter 71
CC(=O)c1ccc(OCc2cc(C(=O)N3CCOCC3)no2)cc1	Shiga inhibitor 79, CHX counter 43
COc1cc(/C=C(\NC(=O)c2ccccc2)C(=O)N2CC3CC(C2)c2cccc(=O)n2C3)cc(OC)c1OC (centres undefined)	none
COc1ccc(Cc2nnc(NC(=O)C3CCCO3)s2)cc1OC (centres undefined)	none
O=C(COC(=O)Cc1ccc2c(c1)OCCO2)Nc1ccc(S(=O)(=O)N2CCCC2)cc1	none
COc1cccc(CNc2ccc3c(c2)ncn3C(C)C)c1OC	Shiga inhibitor 162, Giardia FBPA inh inconclusive, CHX counter 44
C/C(=N\NC(=O)c1ccccc1O)c1c(O)n(Cc2ccccc2)c(=O)[nH]c1=O	Giardia FBPA inh inconclusive, CHX counter 25
O=C(Nc1ccc2c(c1)oc1ccccc12)c1ccc(Br)o1	none
CCn1c(=O)c(C(=O)Nc2ccc(C)cc2)c(O)c2ccccc21	none
Cc1cc(C)cc(-n2ccnc2SCC(=O)Nc2ccc(C)cc2C)c1	none (no result: RE007 growth inh, Shiga inhibitor, LmPK inh, Giardia FBPA inh, CHX counter)
O=C(Nc1nc2cc3c(cc2s1)OCCO3)c1ccncc1	Shiga inhibitor 121, CHX counter 33
COc1ccc(C(=O)Nc2cccc(OC(=O)c3ccco3)c2)cc1	CHX counter 20
Cc1ccc(NCc2ccc(C)s2)cc1	Shiga inhibitor 66, CHX counter 37 (no result: RE007 growth inh, TbPYK inhibitor)
O=C(CSc1ccc(-c2ccccn2)nn1)c1ccccc1	Shiga inhibitor 87, Giardia FBPA inh inconclusive, CHX counter 49
Cc1nn(C)c(C)c1C(C)NC(=O)c1cc(COc2ccc(F)c(F)c2)on1 (centres undefined)	Shiga inhibitor 47, CHX counter 33 (no result: Giardia FBPA inh)
COc1ccc(NC(=O)C2COc3ccccc3C2)cc1Cl (centres undefined)	none (no result: RE007 growth inh, Shiga inhibitor, LmPK inh, Giardia FBPA inh, CHX counter)
O=C(CSc1ncc(-c2ccccc2)[nH]1)Nc1cccc(O)c1	CHX counter 12
Cn1c(=O)c2c(-c3cccc(Br)c3)n(CCO)cc2n(C)c1=O	none (no result: RE007 growth inh, Shiga inhibitor, LmPK inh, Giardia FBPA inh, CHX counter)
COc1ccc(Br)cc1C(C[N+](=O)[O-])c1c(N)n(C)c(=O)n(C)c1=O (centres undefined)	RE007 growth inh 10µM
Oc1ccc(/C=N/Nc2ncc(Br)cn2)c(O)c1	Shiga inhibitor 115, CHX counter 76
O=C(c1ccc(Cl)s1)N1CCN(c2ccccc2)CC1	Shiga inhibitor 28.1, CHX counter 17.4
CC1=C(C(=O)Nc2ccccn2)C(c2ccc(Cl)cc2)NC(=S)N1 (centres undefined)	Shiga inhibitor 72, CHX counter 46
CCOc1ncccc1C(=O)N=c1sccn1C	none
Cc1cccc(NS(=O)(=O)c2c(C)nc3scc(C)n3c2=O)c1	none (no result: Giardia FBPA inh)
CC(Oc1ccc(O)cc1)(P(=O)(O)O)P(=O)(O)O	none (no result: RE007 growth inh, Shiga inhibitor, LmPK inh, TbPYK inhibitor, CHX counter)
O=c1oc2ccccc2nc1/C=C(O)/C=C\c1ccccc1	RE007 growth inh inconclusive, Shiga inhibitor 47, CHX counter 36
Nc1ncc(Br)cc1S(=O)(=O)NCCC(=O)NCCc1ccccc1	CHX counter 27 (no result: Giardia FBPA inh)
O=[N+]([O-])c1ccccc1/C=C\C=N\N1CCN(c2ccccc2)CC1	CHX counter 25.4
Cc1ccc(NC(=O)NCc2nc3ccccc3n2C)cc1	none
CCC(C)c1ccc(S(=O)(=O)N2CCN(C(=O)c3ccc(Cl)c(S(=O)(=O)N4CCOCC4)c3)CC2)cc1 (centres undefined)	none (no result: Shiga inhibitor, LmPK inh, Giardia FBPA inh, CHX counter)
CCCn1nnnc1SCC(=O)N1CCCc2ccccc21	Shiga inhibitor 108, CHX counter 48
CCOC(=O)CN1N=C(/C=C/c2ccc(C)cc2)CCC1=O	Shiga inhibitor 46.9
N=c1c2c(ncn1Cc1ccco1)Oc1c(ccc3ccccc13)C2c1ccccc1 (centres undefined)	Shiga inhibitor 18, CHX counter 23
C/C(=N\NC(=O)c1ccncc1)c1c(O)n(Cc2ccccc2)c(=O)[nH]c1=O	none
O=C1C=C(NCc2ccccc2)c2ccccc2C1=O	RE007 growth inh inconclusive, Shiga inhibitor 80.5, Giardia FBPA inh 1.26µM, CHX counter 56.2
COc1cccc(N2CCN(CC(=O)Nc3ccccc3C(=O)NCCc3ccccc3)CC2)c1	RE007 growth inh inconclusive (no result: Shiga inhibitor, LmPK inh, Giardia FBPA inh, CHX counter)
Oc1ccc(Oc2ccc(Oc3ccc(O)cc3)cc2)cc1	CHX counter 17 (no result: Shiga inhibitor)
Cc1cc(C)cc(-n2nnc(-c3nc(-c4ccccc4F)no3)c2C)c1	none (no result: RE007 growth inh, Shiga inhibitor, LmPK inh, Giardia FBPA inh, CHX counter)
O=C(CC1NCCc2ccccc21)Nc1ccccc1Cl (centres undefined)	CHX counter 26
CC(=O)c1ccc(NC(=O)COc2ccccc2-c2nc(-c3cccc(C)c3)no2)cc1	none (no result: RE007 growth inh, Shiga inhibitor, LmPK inh, Giardia FBPA inh, CHX counter)
